From PubChem BioAssay AID1851 (National Center for Advancing Translational Sciences (NCATS), 2009)
The campaign covered roughly 16,000 compounds. About 5,700 (36%) were called active. Inconclusive results (about 24%) are left out. Some of the results follow. Unmarked numbers belong to inactive results. Calls come from the whole dose curve; as a rule, active = well fitted curve in the direction sought with a large enough effect; inconclusive = small, poorly fitted or top-dose-only effect, or effect the other way; inactive = no such curve, though single readings can be large or run the other way.

These compounds were tested against Cytochrome P450 1A2 (Homo sapiens) (UniProt P05177) (assay: Cytochrome panel assay with activity outcomes). Settings: recombinant CYP, pro-luciferin dealkylation, luminescence, p450-cyp1a2; series mostly up to 57.1 µM.
% is set by controls: 0 for no effect and ±100 for the full control effect.

Cytochrome P450 1A2 (Homo sapiens), sequence (P05177 whole entry, looked up): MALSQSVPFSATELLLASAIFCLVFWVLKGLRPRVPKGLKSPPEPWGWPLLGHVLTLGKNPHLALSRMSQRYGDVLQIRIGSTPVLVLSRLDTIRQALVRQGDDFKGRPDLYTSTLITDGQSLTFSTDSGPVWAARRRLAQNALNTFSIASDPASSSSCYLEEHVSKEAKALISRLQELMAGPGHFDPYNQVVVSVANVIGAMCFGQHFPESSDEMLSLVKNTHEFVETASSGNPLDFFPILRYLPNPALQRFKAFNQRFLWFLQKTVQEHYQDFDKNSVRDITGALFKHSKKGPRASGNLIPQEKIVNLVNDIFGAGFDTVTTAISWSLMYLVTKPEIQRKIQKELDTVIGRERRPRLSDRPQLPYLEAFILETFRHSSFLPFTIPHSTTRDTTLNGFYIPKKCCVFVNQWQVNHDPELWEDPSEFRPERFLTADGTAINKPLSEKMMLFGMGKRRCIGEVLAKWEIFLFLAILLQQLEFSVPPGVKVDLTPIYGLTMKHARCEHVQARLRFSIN

SMILES | AC50 | activity, negative = inhibition
O=C1c2ccc3c4c(ccc(c24)C(=O)N1c1ccc2ccccc2c1)CC3 | 0.794 µM (active) | –
CO[C@]1(NC(=O)Cc2cccs2)C(=O)N2C(C(=O)O)=C(COC(N)=O)CS[C@H]21 | inactive | –
CN(C)Cc1ccccc1-c1nccc(NCc2cccs2)n1 | 0.794 µM (active) | –
Cc1ccc(S(=O)(=O)N[C@H]2COC(=O)[C@H](C)COC(=O)[C@H](C)NC(=O)C/C=C\[C@H]2C)cc1 | – | 4.67% [at 11.4 µM]
Cc1ccc(O)c(C(=O)c2cc(C#N)c(=O)n(-c3c(C)n(C)n(-c4ccccc4)c3=O)c2)c1 | inactive | –
Nc1c(-c2cccs2)cnn1-c1nc(-c2ccc(F)cc2)cs1 | 0.447 µM (active) | –
Cc1ccc(NC(=O)c2cccc(N(C)C)c2)cc1NC(=O)c1ccc(O)cc1 | 1.26 µM (active) | –
COc1ccccc1NC(=O)CN1CCC(C(=O)c2ccc(F)cc2)CC1 | inactive | –
Cc1ccc(-n2nc3ccc(NC(=O)c4ccc5c(c4)OCO5)cc3n2)cc1 | inactive | –
COc1ccc(/C=C/c2ccncc2)cc1 | 1.26 µM (active) | –
COc1ccc(NC(=O)c2ccc(-c3ccc(-c4noc(C)n4)cc3C)cc2)cc1N1CCN(C)CC1 | inactive | –
COc1cccc(Nc2ncc3nc(CCc4ccccc4)c(=O)n(CCC#N)c3n2)c1 | inactive | –
C[C@H](CN(C)C)C(O)(c1ccccc1)c1ccccc1 | – | 5.76% [at 11.4 µM]
Cc1ccc(N2C(=O)CSC2c2cccnc2)cc1F (centres undefined) | 15.8 µM (active) | –
COc1ccccc1-c1cncnc1N(C)Cc1ccco1 | 15.8 µM (active) | –
O=C(O)[C@@H](O)c1ccc(F)cc1 | – | -12.3% [at 11.4 µM]
CC(CC(=O)O)CC(=O)Nc1ccc(S(N)(=O)=O)cc1 (centres undefined) | inactive | –
COc1ccccc1NC(=O)c1nn(-c2cccc(C(F)(F)F)c2)ccc1=O | 5.01 µM (active) | –
FC(F)(F)c1cc(CN2CC3(CCNCC3)C2)cc(C(F)(F)F)c1 | inactive | –
C[n+]1cn(CC(O)COCc2ccccc2)c2ccccc21 (centres undefined) | inactive | –
S=c1[nH]nc(-c2ccncc2)n1CC1CCCO1 (centres undefined) | inactive | –
CC(=O)N1CCC2(CCCN(c3ccccc3)C2)CC1 | inactive | –

SMILES | AC50 | activity, negative = inhibition
Cc1ccc(S(=O)(=O)NC(=O)NN2C[C@H]3CCC[C@@H]3C2)cc1 | inactive | –
COc1cccc(C(C(=O)Nc2ccc(F)cc2)N(C(=O)Cn2nnc3ccccc32)C2CC2)c1 (centres undefined) | inactive | –
CN[C@]1(C)[C@H]2CC[C@@H](C2)C1(C)C | inactive | –
C=C(C)[C@@H]1CC=C(C(=O)O)CC1 | inactive | –
COc1ccccc1CNc1cc(-c2ccccc2OC)ncn1 | 2.51 µM (active) | –
CCOc1ccccc1CNCCN1CCOCC1 | inactive | –
c1cncc(-c2cncnc2NCc2cccs2)c1 | 0.316 µM (active) | –
Cc1cccc(CNc2ncnc3ccc(-c4cccc(C#N)c4)cc23)c1 | 0.631 µM (active) | –
COc1ccc(NC(=O)N2CCC3(CC2)CCN(S(C)(=O)=O)CC3)cc1 | inactive | –
COC(=O)CNC(=O)CN1C(=O)N(c2ccccc2)C(N(O)C(=O)Nc2ccccc2)C1(C)C (centres undefined) | inactive | –
Cc1cc(C)n(-c2cc(N3CCN(C(=O)c4ccc(C(C)(C)C)cc4)CC3)ccc2[N+](=O)[O-])n1 | inactive | –
CC(C)NNC(=O)c1ccncc1 | inactive | –
CCCc1cc(=O)[nH]c(=S)[nH]1 | inactive | –
O=C(NC1CCCC1)C(c1ccc(F)cc1)N(Cc1ccc(F)cc1)C(=O)c1ccn[nH]1 (centres undefined) | inactive | –
O=C(COc1ccccc1)Nc1ccc(-c2nnc(-c3ccco3)o2)cc1 | inactive | –
CCn1c(COc2ccc(OC)cc2)nc2ccccc21 | 14.1 µM (active) | –
Cn1cnc2c(NCc3ccccc3)nc(NCCO)nc21 | 5.01 µM (active) | –
Cc1c(CCO)c(=O)n(-c2ccccc2)n1S(=O)(=O)c1c(Cl)cc(Cl)cc1Cl | 12.6 µM (active) | –
O=C(c1cccc(F)c1)N1CCC[C@@]2(CCN(C(c3ccccc3)c3ccccc3)C2)C1 | inactive | –
O=[N+]([O-])c1ccc(N/N=C\c2cccn2-c2ccccc2)nc1 | 3.55 µM (active) | –
CCOC(=O)c1c(C)nc2c(c1-c1ccccc1)C(=O)CC(C)(C)C2 | 14.1 µM (active) | –
O=C(c1csnn1)N1CCC[C@@]2(CCN(c3ccccn3)C2)C1 | inactive | –

SMILES | AC50 | activity, negative = inhibition
O=C(Nc1cc(Sc2ccccn2)cc([N+](=O)[O-])c1)c1ccc([N+](=O)[O-])cc1 | 3.16 µM (active) | –
CCC(=O)N[C@@H]1CCc2cccc(OC)c2C1 | 12.6 µM (active) | –
CCc1c2c(nc3cccc(OC)c13)OC(CC)C2 (centres undefined) | 2 µM (active) | –
O=C1C2=C(NC(=S)NC2c2ccc(Cl)cc2)NC(c2ccc(Cl)cc2)N1c1ccc(Cl)cc1 (centres undefined) | 12.6 µM (active) | –
C[C@]1(OC(=O)/C=C\c2ccccc2)C[C@@H](O)[C@@]2(O)C=CO[C@@H](O[C@H]3O[C@@H](CO)[C@@H](O)[C@@H](O)[C@@H]3O)[C@H]21 | – | -7.84% [at 25.6 µM]
O=C(c1ccc(N2CCCCC2)c([N+](=O)[O-])c1)N(Cc1ccccc1)c1ccccn1 | 14.1 µM (active) | –
CCOC(=O)N1CCN(c2nc(-c3cccs3)cc(C(F)(F)F)n2)CC1 | 2.82 µM (active) | –
COC(=O)COc1ccc2c(-c3cccc([N+](=O)[O-])c3)cc(=O)oc2c1 | 2 µM (active) | –
CCCCCCCCCCCCCCCCCC(=O)O[C@H](CC(=O)O)C[N+](C)(C)C | inactive | –
COC(=O)N1CCC2(CCN(Cc3cc(C(F)(F)F)cc(C(F)(F)F)c3)CC2)CC1 | inactive | –
Cc1ccnc2nc(C(=O)OCC(=O)Nc3ccc4c(c3)OC(F)(F)O4)nn12 | 8.91 µM (active) | –
CCc1c(C)sc(NC(=O)OC)c1C(N)=O | 8.91 µM (active) | –
CCOC(=O)C1=C(C)Nc2ncnn2C1c1cccnc1 (centres undefined) | inactive | –
O=C(NC1CCCC1)C1CC(c2ccc(F)cc2)=NO1 (centres undefined) | 15.8 µM (active) | –
Nc1cc2c(nc3c4ccccc4c(N)cc3[n+]2-c2cccc3ccccc23)c2ccccc12 (tested in a mixture with another compound) | 1.26 µM (active) | –
CN(CCOc1ccc(C[C@H](Nc2ccccc2C(=O)c2ccccc2)C(=O)O)cc1)c1ccccn1 | inactive | –
COc1cccc(N2C(=O)C(CC(=O)Nc3ccccc3)N(C3CCCCC3)C2=O)c1 (centres undefined) | inactive | –
COC(=O)[C@@]1(Cc2ccccc2)[C@H]2c3cc(C(=O)N4CCCC4)n(Cc4ccsc4Br)c3C[C@H]2CN1C(=O)c1ccccc1 | inactive | –
Cc1cc(O)c(C(C)C)cc1N=Cc1ccccc1O | 1.58 µM (active) | –
CC(=O)NCCNc1cc(-c2ccccc2C)ncn1 | 15.8 µM (active) | –
